Assay outcomes from PubChem BioAssay.
The full list was thinned out, with hits kept by preference.
Shiga inhibitor – inhibitors of Shiga toxin in Vero cells. Vero cells, Shiga toxin protein synthesis inhibition reporter. inhibition, % at 38.7 µM. 9.2% of 290,000 active. AID 2315; in the data active means inhibition mostly above about 28%, no sharp cut-off; inactive means mostly below about 43%; further: 0% is about no effect
TbPYK inhibitor – T. brucei pyruvate kinase inhibition; TbPYK enzyme, Kinase-Glo Plus ATP luminescence, 45 min; Potency, µM (doses to about 76.8 µM), for inactives: at the top dose activity, negative = inhibition, hits mostly inhibitors; 0.12% of 410,000 active; further: potency means the concentration at half of the fitted maximal effect; on the % scale 0 is the no-effect control and ±100 the full control effect; nearly all actives have a fitted effect of over 50% in size
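Quantitative HTS: titrated library compounds versus trypanosomal pyruvate kinase in TEA buffer (pH 7.2) containing KCl, MgCl2, BSA and Tween-20. Reactions were initiated with ADP, 130 uM final. Kinase-Glo Plus luminescence was read after 45 min at RT.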
Giardia FBPA inh – blocks Giardia fructose-bisphosphate aldolase activity; Potency, µM (series often up to 59.6 µM), for the others: at the highest dose activity, negative = inhibition, usual class: inhibitors; AID 2451; A8B2U2; 0.71% of 290,000 active; purified Giardia FBPA; further: potency means the concentration at half of the fitted maximal effect; on the % scale 0 is the no-effect control and ±100 the full control effect; nearly all actives have a fitted effect of over 55% in size
Target sequence (A8B2U2 whole entry, looked up): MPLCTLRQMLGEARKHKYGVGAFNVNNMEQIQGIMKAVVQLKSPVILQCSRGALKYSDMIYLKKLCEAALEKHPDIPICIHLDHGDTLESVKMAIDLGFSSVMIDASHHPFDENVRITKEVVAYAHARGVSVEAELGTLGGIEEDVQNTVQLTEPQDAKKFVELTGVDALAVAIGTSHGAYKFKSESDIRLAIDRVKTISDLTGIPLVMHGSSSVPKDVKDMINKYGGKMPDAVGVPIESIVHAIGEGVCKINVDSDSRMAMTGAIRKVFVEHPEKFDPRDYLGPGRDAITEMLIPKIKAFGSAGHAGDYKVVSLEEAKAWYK
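40 nM FBPA preincubated 10 min at RT with compound (up to 57.5 uM final), then substrate plus GAPDH/TPI/NAD/arsenate coupling and diaphorase/resazurin added. Fluorescence read after 20 min at RT, 525/598 nm.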
LmPK inh – inhibitors of Leishmania mexicana pyruvate kinase; Q27686; purified LmPK, Kinase-Glo ATP luminescence, 1 h; Potency, µM (top dose mostly 57.5 µM), inactives show top-dose activity change, negative = inhibition, hits mostly inhibitors; 0.37% of 290,000 active; AID 1721; further: potency means the concentration at half of the fitted maximal effect; on the % scale 0 is the no-effect control and ±100 the full control effect
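In 50 mM imidazole pH 7.2 with 7 mM MgCl2, LmPK (0.1 nM) turned over PEP (0.5 mM) and ADP (0.1 mM) for 1 h at room temperature. Luciferase read-out of ATP.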
RE007 growth inh – less growth of the S. pombe RE007 Vpr strain; S. pombe RE007 Vpr strain, BacTiter-Glo ATP luminescence, 24 h; AID 651644; 0.21% of 360,000 active; Potency, µM (titrated, usually from 92.2 µM), for inactives: at the top dose activity change, negative = less growth, actives largely listed as inhibitors; active means well fitted falling curve with a large enough effect; inconclusive means small, poorly fitted or top-dose-only effect; inactive means no such curve, though single readings can be large or run the other way; further: potency means the concentration at half of the fitted maximal effect; on the % scale 0 is the no-effect control and ±100 the full control effect; nearly all actives have a fitted effect of over 50% in size
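Fission yeast RE007 carrying one integrated HIV-1 vpr copy, seeded at OD 0.01 in PMG+AL medium with 23 nL pinned compound. Grown 24 h at 30 degrees; viability read by BacTiter-Glo luminescence after 5 min.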
CHX counter – affects cycloheximide protein synthesis inhibition readout, counter-screen | cell reporter, cycloheximide protein synthesis inhibition counterscreen | max response, % | 12% of 300,000 active | AID 2314; in the data active means max response mostly above about 13%, no sharp cut-off; inactive means mostly below about 14%; further: read at 38.3 µM for the half of the compounds with a filed dose; 0% is about no effect
* = called active by the depositor; ? = inconclusive; nt = no result shown; [ ] = dose if it differs, or a comment. Unless noted, the call rests on the fitted dose curve; in most records, active means well fitted curve in the direction sought with a large enough effect; inconclusive means small, poorly fitted or top-dose-only effect, or another doubt; inactive means no such curve, though single readings can be large; an effect the other way counts as inactive or inconclusive.

SMILES | Shiga inhibitor | TbPYK inhibitor | Giardia FBPA inh | LmPK inh | RE007 growth inh | CHX counter
CCCCCCCCCCCCC/C=C/[C@@H](O)[C@H](COP(=O)([O-])OCC[N+](C)(C)C)NC(=O)CCCCCCCCCCCCCCCCC | nt | nt | 5% | nt | nt | nt
CC(=O)OC1C2CCC1C([N+]1(C)CCCCC1)CC2 (configuration not stated) | -6 | ? | 3% | -1% | 7% | 1
CC1CC(C)CN(c2oc(-c3ccco3)nc2C#N)C1 (configuration not stated) | 31 | -25% | 0% | 2% | 1% | 13*
O=C(CSc1nnc(NC(=O)c2ccccc2F)s1)NCc1ccc(F)cc1 | 107* | 2% | -22% | 1% | -2% | 41*
CCn1c(-c2nn(C)cc2Cl)n[nH]c1=S | 1 | ? | -28% | -4% | -8% | -3
Cc1cccc(Cc2nnc(CCC(=O)NCc3ccncc3C)o2)c1 | 35 | 4% | 6% | 5% | -18% | 31*
Cn1cc(Br)c(C(=O)NNC(=O)Nc2ccccc2C(F)(F)F)n1 | 51 | -2% | -5% | 0% | 2% | 26*
O=P(O)(O)OP(=O)(O)OP(=O)(O)O | nt | 10% | nt | nt | nt | nt
N/C(=N\OC(=O)COc1cc(Cl)c(Cl)cc1Cl)c1ccncc1 | 30 | -3% | 8% | 2% | 18% | 10
C/C(=N\NC(=O)c1ccn(C)n1)c1ccc(NC(=O)c2cccc(F)c2)cc1 | 170* | 1% | nt | -3% | 9% | 58*
Cn1c(SCC(=O)c2ccc3c(c2)OCO3)nnc1-c1ccccn1 | 19 | -10% | -11% | -6% | 0% | 25
Cc1cc2c(s1)c1cnn(Cc3cccc(F)c3)c(=O)c1n2C | -2 | nt | nt | nt | nt | -6
O=C(N/N=C/c1ccc(Br)cc1)c1ccc(Br)o1 | 65* | -6% | -6% | -28% | 25% | 51*
COc1ccc(NC(=O)c2cccs2)cc1 | 78* | 8% | -5% | ? | -20% | 41*
O=C(COC(=O)c1c2c(nc3ccccc13)CCCC2)c1cccs1 | 46 | 0% | 17% | -2% | 5% | 23*
CC(=O)NCCNc1ncnc2ccc(-c3ccccc3C#N)cc12 | nt | nt | -2% | nt | nt | nt
Cc1ccc(CNC(=O)CSc2nc3ccccc3c3nc(C)nn23)cc1 | 45 | nt | 3% | -7% | nt | -5
Cc1cccn2cc(-c3ccc(Cl)cc3)nc12 | 62* | -9% | -17% | ? | ? | 45*
Fc1ccc(-c2csc(Nc3ccccn3)n2)cc1 | 92* | -1% | -18% | 3% | ? | 48*
COc1cccc(NC(=O)NCc2ccccc2F)c1 | 97* | -24% | -8% | -6% | 9% | 40*
Cc1cc(C(=O)Nc2ccc3ccccc3c2)c(C)o1 | 96* | -4% | 0% | -9% | 1% | 32*
COc1cc(NC(=O)Cn2c(-c3ccccc3)cc(C(C)=O)c2C)cc(OC)c1 | nt | -3%[15.4 µM] | nt | nt | nt | nt
COc1ccc(C2(c3ccc(OC)cc3)NC(=O)N(CC(=O)N3CCOCC3)C2=O)cc1 | nt | -1% | nt | nt | 5% | nt
CCc1ccc(N=c2c([N+](=O)[O-])nn(-c3ccc4c(c3)OCCO4)n2O)cc1 | 46* | 2% | -11% | 6% | 19% | 34*
Cc1nnc(NC(=O)c2oc3ccccc3c2C)s1 | 90* | -4% | nt | -11% | -4% | 36*
SMILES | Shiga inhibitor | TbPYK inhibitor | Giardia FBPA inh | LmPK inh | RE007 growth inh | CHX counter
COc1ccc(C(Nc2ccccn2)c2c(NC(=O)c3ccco3)sc(C)c2C)cc1 (configuration not stated) | 29 | -1% | 0% | -3% | -2% | 29*
Cc1nc(NCc2ccccc2)c2nc(-c3ccccc3)n(C(C)CN(C)C)c2n1 (configuration not stated) | nt | nt | -1% | nt | nt | nt
CCCc1cc(C(=O)NNC(=S)NCC2CCCO2)cs1 (configuration not stated) | 6 | -5% | 0% | 0% | -3% | 14*
COCCCNC(=O)C(C)N1c2cccc3cccc(c23)S1(=O)=O (configuration not stated) | -1 | ? | -9% | -2% | -16% | -1
O=C(O)CCc1ccc(S(=O)(=O)Nc2cc(C(F)(F)F)ccc2N2CCCC2)cc1 | nt | 1% | nt | nt | -3% | nt
Cc1ccc(NC(=O)CSc2ccc(C(N)=O)cc2[N+](=O)[O-])cc1 | 43* | -5% | 0% | -1% | 0% | 27
CCCc1cc(C(=O)N/N=C/c2cccn2C)cs1 | 110* | -3% | nt | -5% | -2% | 62*
CCCNC(=O)c1cc(C2CCCN(C(=O)c3ccccc3)C2)on1 (configuration not stated) | nt | 0% | nt | nt | 3% | nt
CCOc1ccc(C(=O)NCc2ccc3c(c2)CCN3C(=O)c2ccc(C)cc2)cc1OCC | nt | 1% | nt | nt | nt | nt
Fc1ccc(Nc2ncncc2-c2ccccc2C(F)(F)F)cc1 | nt | nt | -4% | nt | nt | nt
O=C(N/N=C/c1cccc2ccccc12)c1cccnc1 | 39* | -7% | -1% | -1% | -7% | 29*
COC(=O)c1sccc1NC(=O)Nc1cccc(OC)c1 | 40* | -22% | nt | -17% | 32µM* | 45*
Cc1ccc(-n2cc3c(c2-c2ccccc2Br)c(=O)n(C)c(=O)n3C)cc1N | nt | -13% | nt | nt | nt | nt
COc1cccc(CNC(=O)C(NS(=O)(=O)c2ccc3c(c2)CCN3C(C)=O)C(C)C)c1 (configuration not stated) | 29 | 1% | nt | 2% | 3% | 24*
CSc1nc2ccc(S(=O)(=O)N(C)C)cc2s1 | -4 | 4% | 9% | -2% | 2% | 8
CCOC(=O)c1sc(Nc2nc3cc4c(cc3s2)OCO4)cc1C | 82* | -9% | -11% | 2% | 1% | 43*
Cc1cc(NC(=S)NC(=O)C2CC2)ccc1Br | 128* | 2% | 5% | -1% | ? | 51*
COc1cc(CNc2ccc(N3CCCC3)cc2)ccc1OCc1ccccc1F | 173* | -34% | 4% | -21% | -8% | 64*
Cc1ccc(S(=O)(=O)c2c(Nc3cc(C)ccc3C)sc(C(=O)c3ccc4c(c3)OCO4)c2N)cc1 | nt | -6% | nt | nt | nt | nt
O=C(CN1C(=O)c2cccnc2Oc2ccc(Cl)cc21)Nc1cccc(C(F)(F)F)c1 | nt | -1%[15.4 µM] | nt | nt | nt | nt
O=C(O)COc1ccc(NC(=O)c2ccc3c(c2)C(=O)N(C2CCCCC2)C3=O)cc1 | -14 | 2% | nt | -9% | 11% | 2
Cc1cccc(C(=O)NC2CCN(C(=O)NCc3ccccc3)CC2)c1 | -2 | -18% | -3% | -4% | -2% | 12
CN(C)c1ccc(C(=C2C=CC(=[N+](C)C)C=C2)c2ccc(N(C)C)cc2)cc1 | nt | ? | 16µM* | nt | nt | nt
